# Source: PubChem (National Center for Advancing Translational Sciences (NCATS))
# This is one part of a sample in which hits are shown more often than they occur.
# Pf Dd2 growth: blocks in vitro growth of P. falciparum Dd2. P. falciparum Dd2 growth, SYBR Green, 72 h. Potency, µM (highest dose often 28.9 µM), inactives show top-dose activity, negative = inhibition, actives largely listed as inhibitors. 4.3% of 120,000 active; active = well fitted inhibition curve with a large enough effect;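 note: plate controls were DMSO vehicle for no effect and reference drug for full effect; nearly all actives have a fitted effect of over 65% in size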
#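 Readout: SYBR Green fluorescence, 485 nm excitation, 535 nm emission, after ~16 h lysis at 37C. Before that, Dd2-infected red cells (2.5% hematocrit) grew 72 h with compound, 29 uM top final concentration.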
# Active calls of the source: *; i = inactive; [ ] = dose if it differs, or a comment. Potency is the fitted concentration of half-maximal effect.
SMILES,Pf Dd2 growth
CC(C(=O)NC1CCN(c2cnn(C)c(=O)c2)CC1)c1ccccc1 (stereo not drawn),0%
O=C(O)C[C@@H]1CCN(C(=O)c2ccco2)C[C@@H]1CCN1CCN(c2ccc(F)cc2)CC1,6%
COc1ccc(C(=O)NC2CCN(c3ccc(=O)n(C)n3)CC2)c(OC)n1,-23%
COCCn1c(SCC(=O)c2ccc(C)cc2C)nc2cc(C(=O)NC3CCCC3)ccc2c1=O,17%
CN(C)CCC(=O)N1Cc2ccccc2CC2(CCCN(CC3CCOCC3)C2)C1 (stereo not drawn),-10%
Cc1cccc(C(=O)N2CCc3cc(CNC(=O)c4ccnn4C)ccc32)c1,i
COCCN1CCCCC(CC(=O)Nc2ccc(C)cc2)C1=O (stereo not drawn),-12%
Cc1ccc(C(=O)NC2(C(F)(F)F)N=C(c3ccccc3)N(Cc3ccccc3)C2=O)cc1 (stereo not drawn),i
COc1nccc(N2CCC(CC(=O)NCCCN3CCC(C)CC3)CC2)n1,-8%
O=C(NCCc1ccccc1)N1CCCC(c2nc(CCOCC3CC3)no2)C1 (stereo not drawn),i
CCn1nccc1C(=O)N1CCC(c2noc(-c3cnccn3)n2)C1 (stereo not drawn),31%[5.79 µM]
CCOC(=O)Cc1cc(C(=O)Nc2ccc(Br)cc2)sc1-c1ccc(C)cc1,7.1µM*
Cc1ccc2c(C(=O)NC3CC3)cnn2c1,-6%[44.1 µM]
Cc1ccccc1CN1C(=O)c2ccccc2S(=O)c2ccc(C(=O)NCc3ccccc3)cc21 (stereo not drawn),i
O=C(NC(C(=O)NCc1ccco1)C1CCN(C(=O)C2CC2)CC1)c1ccccc1 (stereo not drawn),10%
O=C(Nc1cccc(-c2ccc(N3CCOCC3)nn2)c1)Nc1ccccc1Cl,-2%
COc1ccc(OC)c(NC(=O)Cn2cc(C(=O)c3ccccc3)c3ccccc32)c1,i
O=C(c1ccsc1)N1CCC2(CC1)CC(N(Cc1ccc(F)cc1)C1CC1)CCO2 (stereo not drawn),8.9µM*
CCOc1cccc(C(=O)N2CCC(c3nc4ccccc4s3)CC2)c1,87%
CC(C)NC(=O)C[C@@H]1O[C@H](CNC(=O)c2ccccc2)[C@@H](O)[C@H]1O,4%[44.1 µM]
COCCN1C[C@H]2CN(C(=O)NCc3ccccc3)CCN2C1=O,-9%[44.1 µM]
CC(C)c1nc(N2CCCCCC2)ncc1C(=O)O,13%
CC(C)CC(=O)NCC(=O)N1CCCCCCNC(=O)CC1c1ccccc1 (stereo not drawn),-21%
CCOc1cccc(CN2C(=O)C3(CCOCC3)CC2c2nnnn2C(C)(C)C)c1 (stereo not drawn),i
O=C1Nc2ccccc2C12CCN([S+](=O)([O-])c1ccsc1)CC2,-3%
SMILES,Pf Dd2 growth
COCc1noc([C@@H]2CC(F)(F)CN2C(=O)c2c(C)noc2C)n1,-17%
COc1cccc(C(=O)NCCC2CCN(C(=O)Nc3ccccc3F)CC2)c1,-20%
COC[C@@H]1CN(C(=O)Cc2ccc(OC)cc2)C[C@H]1c1nc(C)no1,3%
O=C1NCN(Cc2ccc(Cl)cc2)C12CCN([S+](=O)([O-])c1cccc(C(F)(F)F)c1)CC2,15%
CC1Oc2ccc(NC(=O)Cc3ccccc3)cc2CN(Cc2ccc(F)cc2)C1=O (stereo not drawn),-10%
CC(C)Oc1ccccc1CN1CCC2(CC1)CC(O)CCO2 (stereo not drawn),5µM*
Cc1ccc(NC(=O)C2CCN(S(=O)(=O)c3ccc4[nH]c5c(c4c3)CCCCC5)CC2)cc1,11µM*
Cc1cccc(CN2CCCOCCNC(=O)[C@@H]3CCCC[C@@H]32)c1,i
Cc1nn2c(c1-c1ccccc1C(C)C)N(Cc1ccc(C(=O)O)s1)CCC2,-15%[44.1 µM]
NS(=O)(=O)c1ccc(CNc2nccc(-c3cccnc3)n2)cc1,-15%
COc1cccc(C(=O)N2CCC3(CC2)CC(OCC2CC2)CCO3)c1 (stereo not drawn),i
O=c1oc2c3c(ccc2c2ccccc12)OCN(Cc1ccc(Cl)cc1)C3,10µM*
O=C(c1ccccc1)c1ccc2nc(N3CCN(c4ccc(F)cc4)CC3)c3nncn3c2c1,11µM*
Cc1ccc(N2CCN(c3nc4ccc(C(=O)c5ccccc5)cc4n4cnnc34)CC2)c(C)c1,15%
CCNC(=O)N(C1CC1)C1CCOC2(CCN(C(=O)COc3ccc(F)cc3)CC2)C1 (stereo not drawn),-10%
Cn1c(SCC(=O)Nc2ccccc2F)nc2c([nH]c3ccccc32)c1=O,i
COc1ccc([C@H]2C[C@@H](O)[C@@H](O)[C@@H]2NCc2cnc3ccccc3c2)cc1,i
CC(C)CC(=O)NCCC1CCN(C(=O)Nc2ccccc2)CC1,-13%
CC1=C[C@@H](CN2CCN(c3ncccn3)CC2)[C@H](C(C)C)C[C@H]1Cc1nnc(Cc2c[nH]c3ccccc23)o1,3.5µM*
O=C1NC2(CCCN(C(=O)c3ccccc3F)C2)Oc2ccccc21 (stereo not drawn),-12%[44.1 µM]
CC(C)NC(=O)N1CCNc2cnc(Nc3cccc(F)c3)nc2C1,-7%[44.1 µM]
Cc1nnc2n1CCC(NC(=O)c1ccc3c(c1)OCO3)CC2 (stereo not drawn),31%
COc1cccc(CC(=O)N2CCCn3nc(C)c(-c4ccccc4-c4ccccc4)c32)c1,10µM*
Cc1c(CN2CCCC(CNC(=O)c3cccc4ccccc34)C2)[nH]c2ccccc12 (stereo not drawn),11µM*
CCN1CCN(CCNC(=O)C2N(C(C)C)C(=O)C23CCCCC3)CC1 (stereo not drawn),12%
SMILES,Pf Dd2 growth
CNC(=O)C1CCC(Cn2c(=O)c3sccc3n(CC(=O)N3CCCCC3C)c2=O)CC1 (stereo not drawn),-3%
COc1cc(C2c3c(oc4ccccc4c3=O)C(=O)N2Cc2ccc(C)cc2)ccc1O (stereo not drawn),15%
COc1ccccc1C(=O)NC[C@@H]1C=C(C)[C@H](CC(=O)N2CCCC2)C[C@H]1C(C)C,13µM*
COc1ccc(OCC(=O)Nc2cc(-c3nc4ccccc4s3)ccc2C)cc1,3%
O=C(Nc1ccc2nc(SCC(=O)N3CCCC3)sc2c1)c1ccccc1,-14%
CCN1c2cc(C(=O)NCc3cccc(F)c3)ccc2C(=O)N2CCCCC21 (stereo not drawn),i
Cc1ccccc1NC(=O)c1c(C)oc2ccc(O)c(CN(C)Cc3ccccc3)c12,1.1µM*
O=C(Nc1ccc(C2(C(=O)NCc3ccc(F)cc3)CCCCC2)cc1)C1CC1,4%
COc1ccc(OCCn2c(NC(=O)c3ccc(OC)cc3)nc3ccccc32)cc1,57%
Cc1nnc(-c2cc(C(=O)NCCN(C)C)ccn2)n1CCc1ccccc1,i
COC[C@@H]1CN(C(=O)Cn2ccc(C)n2)C[C@H]1c1ccccn1,9%
COc1ccc(CNC(=O)N2CCCC(c3nn(C)c(=O)n3C3CCCC3)C2)cc1 (stereo not drawn),-10%
Cc1ccc(-c2nc3ccccc3s2)cc1NC(=O)COc1ccccc1,13%
Cc1cc(C)cc(-n2c(SCC(=O)NCc3ccc(F)cc3)nc3c([nH]c4ccccc43)c2=O)c1,11µM*
O=C(O)[C@@H]1CN(Cc2ccccc2)C[C@@H]1C(=O)N1CCCC1,-5%
CC(C)c1noc(C2CCCN(Cc3ccccc3)CCC(=O)NCC2)n1 (stereo not drawn),4.5µM*
Oc1ccc(-c2nc(-c3ccccc3)c(-c3ccc(Br)cc3)[nH]2)cc1,6.3µM*
CN(Cc1cccnc1)Cc1nc(C2(O)CCN(C3CCCC3)CC2)cs1,i
